Screening data from PubChem BioAssay.
Most compounds without a hit are left out; they make up all but 6% or so of the library.
Sfp inh = qHTS Assay for Inhibitors of Bacillus subtilis Sfp phosphopantetheinyl transferase (PPTase); Potency, µM, without a hit: largest response in the series, negative = inhibition, actives largely listed as inhibitors; 310,000 tested, 3.5% active; 4'-phosphopantetheinyl transferase ffp (Bacillus subtilis), Q9F4F7; Biochemical Sfp PPTase activity, qHTS;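 note: the enzyme is Sfp with the accession as filed and its product quenches rhodamine fluorescence; 0% = enzyme reaction without inhibitor and -100% = no enzyme wells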
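Compounds were incubated with enzyme (final 15 nM) for 15 min at room temperature before substrate addition started the reaction. Fluorescence at 525 nm excitation, 598 nm emission was recorded immediately and after 30 minutes.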
VDR inhibitor = Inhibitors of the vitamin D receptor (VDR): qHTS. VDR-SRC2-3 peptide fluorescence polarization, 2 h. Potency, µM, for inactives: max response, negative = inhibition, hits mostly inhibitors. 400,000 tested, 0.93% active. Vitamin D3 receptor (Homo sapiens), P11473
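FP read-out; VDR + SRC2-3 coactivator peptide; 23 nl compound by pintool; 2 h RT incubation; reagents held at 4 deg C, protected from light.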
Tau FP inhib = qHTS for Inhibitors of Tau Fibril Formation, Fluorescence Polarization; Microtubule-associated protein tau (Homo sapiens), P10636; K18 P301L tau heparin fibrillization, Alexa594 FP, 6 h; Potency, µM (top dose mostly 57.7 µM), for the others: at the top dose activity, negative = inhibition, actives largely listed as inhibitors; 280,000 tested, 0.39% active; note: nearly all actives have a fitted effect of over 55% in size
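FP of Alexa 594-tau after heparin (20 uM) induction. Substrate: human K18 P301L, 15 uM unlabeled, 0.24 uM labeled. Buffer 100 mM sodium acetate pH 7. 6 hr, 37 C.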
Tau ThT inhib = qHTS for Inhibitors of Tau Fibril Formation, Thioflavin T Binding. Microtubule-associated protein tau (Homo sapiens), P10636. recombinant tau K18 P301L, heparin-induced fibrillization, ThT fluorescence. Potency, µM (series often up to 57.4 µM), for inactives: at the top dose activity, negative = inhibition, most hits filed as inhibitors. 270,000 tested, 2.1% active. AID 1460, 2008; note: nearly all actives have a fitted effect of over 55% in size
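K18 P301L tau (15 uM + 0.24 uM Alexa 594-tagged), heparin 20 uM, NaOAc pH 7, 6 h 37 C; ThT 30 uM, 1 h RT, ex 450/em 510 nm.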
Tau fluor cs = Counterscreen qHTS for Inhibitors of Tau Fibril Formation, Fluorescence Polarization. 280,000 tested, 0.93% active. Potency, µM (series often up to 57.7 µM), for inactives: at the top dose activity change, negative = decrease. tau K18 P301L (four-repeat tau fragment) Alexa594 fluorescence, heparin fibrillization. AID 1463, 2008; note: nearly all actives have a fitted effect of over 55% in size
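Human K18 P301L tau (15 uM unlabeled plus 0.24 uM Alexa 594-labeled, final) in 100 mM sodium acetate pH 7 was mixed with compound and 20 uM heparin and incubated 6 hr at 37 C.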
PLK1 PBD inh = qHTS for Inhibitors of PLK1-PDB (polo-like kinase 1 - polo-box domain): Primary Screen; 360,000 tested, 2.8% active; AID 720504, 2013; Plk1 PBD binding of FITC phosphopeptide, fluorescence polarization; Potency, µM, for the others: max response, negative = inhibition, hits mostly inhibitors; note: series mostly up to about 57 µM; nearly all actives have a fitted effect of over 65% in size
Target sequence (P53350 whole entry, looked up, the tested form may be a part): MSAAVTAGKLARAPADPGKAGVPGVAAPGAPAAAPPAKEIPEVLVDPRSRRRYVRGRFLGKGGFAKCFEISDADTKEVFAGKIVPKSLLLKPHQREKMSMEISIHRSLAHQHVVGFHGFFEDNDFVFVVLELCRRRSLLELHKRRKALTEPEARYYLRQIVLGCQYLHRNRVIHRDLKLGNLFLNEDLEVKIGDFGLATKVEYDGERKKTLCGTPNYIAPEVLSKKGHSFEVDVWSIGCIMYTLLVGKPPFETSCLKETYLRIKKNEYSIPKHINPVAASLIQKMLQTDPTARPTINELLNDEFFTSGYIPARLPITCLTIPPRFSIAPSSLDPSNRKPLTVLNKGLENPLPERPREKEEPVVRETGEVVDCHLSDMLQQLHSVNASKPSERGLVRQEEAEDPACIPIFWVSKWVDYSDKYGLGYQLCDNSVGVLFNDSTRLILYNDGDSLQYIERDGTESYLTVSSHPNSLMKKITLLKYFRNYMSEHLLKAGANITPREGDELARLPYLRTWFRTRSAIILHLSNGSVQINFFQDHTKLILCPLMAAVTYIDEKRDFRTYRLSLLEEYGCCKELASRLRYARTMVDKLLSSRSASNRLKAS
Active calls of the source: *; ? = inconclusive; . = no result given; ! = not confirmed by another sample; [ ] = another dose, or the depositor's remark. Calls come from the whole dose curve; as a rule, active = well fitted curve in the direction sought with a large enough effect; inconclusive = small, poorly fitted or top-dose-only effect, or another doubt; inactive = no such curve, though single readings can be large; an effect the other way counts as inactive or inconclusive. Unless noted, % is set by controls: 0 for no effect and ±100 for the full control effect; potency is the fitted concentration of half-maximal effect.

SMILES	Sfp inh	VDR inhibitor	Tau FP inhib	Tau ThT inhib	Tau fluor cs	PLK1 PBD inh
COc1ccc(/C=C2/CCC(CN3CCOCC3)C2=O)cc1 (stereo not given)	.	?	.	.	.	5.3µM*
N=C1/C(=C\c2ccc(OC(=O)c3ccco3)cc2)C(=O)N=C2SC(N3CCCCC3)=NN12	4%	?	.	.	.	?
COCCCNCCOc1ccc(C(C)(C)c2ccccc2)cc1	-15%	8%	4%	-4%	4%	-2%
CCOc1ccc(C(CC(=O)O)NC(=O)Cc2ccc(Cl)cc2)cc1 (stereo not given)	10%	4%	.	.	.	7%
Cc1ccc(S(=O)(=O)C(CNC(=O)C(=O)NCCc2ccccc2)c2cccs2)cc1 (stereo not given)	.	4%	8%	-5%	-14%	.
Clc1ccccc1CSc1nnc(-c2ccccn2)n1Cc1ccco1	56µM*	?	-2%	-22%	-9%	-14%
COc1ccc(/C=C/CN2CCC(C(=O)NC(c3ccc(F)cc3)c3ccc4ccccc4n3)CC2)cc1 (stereo not given)	.	.	.	.	.	-10%
CN(C)c1cccc(C(=O)Nc2ccc(-c3nc4ccccc4s3)cc2)c1	.	13%	-6%	?	?	.
O=C(O)CSc1c2c(nc3cc(C(=O)N4CCOCC4)ccc13)CCCC2	50µM*	-7%	-7%	-18%	-8%	-17%
COc1ccc2c3c(cccc13)N(C)N=C2C	-15%	-9%	?	7.1µM*	?	21µM*
O=C(Nc1cccs1)Nc1c(F)c(F)cc(F)c1F	45µM*	-12%	6%	?	-18%	-4%
O=C(/C=C/c1ccc(O)cc1)c1ccc(NC2=C(N3CCCCC3)C(=O)c3ccccc3C2=O)cc1	?	?	?	7.9µM*	13µM*[quencher]	-24%
CS(=O)(=O)N1N=C(c2ccco2)CC1c1ccccc1Cl (stereo not given)	5%	8%	-3%	-14%	-14%	-6%
COC(=O)C/C=C/C(C)C(OC)c1ccccc1Br (stereo not given)	15%	.	0%[11.6 µM]	-13%[11.5 µM]	-13%[11.6 µM]	.
COc1ccc2c(CC(=O)OCC(=O)N3CCc4ccccc43)coc2c1	19%	?	0%	?	-14%	27µM*
S=C(NCc1ccccc1)N1CCN(C(=S)NCc2ccccc2)CC1	.	-16%	.	.	.	0%
O=C(CSc1nnc(-c2cccnc2)n1Cc1ccco1)N1c2ccccc2Sc2ccccc21	3.5µM*	9%	6%	?	-5%	-9%
Nc1[nH]n2c(=O)cc(-c3ccccc3)nc2c1N=Nc1ccc(S(N)(=O)=O)cc1	3%	-5%	3%	2.2µM*	?	-8%
O=C(O)CN1C(=O)/C(=C\c2ccccc2OCc2ccc(F)cc2)SC1=S	4%	?	.	.	.	27µM*
COc1ccc(NS(=O)(=O)c2cc(N)ccc2N2CCCCC2)cc1	.	-2%	.	.	.	-7%
C(=N\Nc1ccccn1)/c1c[nH]c2ccccc12	?	-8%	9%	7.1µM*	14µM*[quencher]	5%
CCc1cc2c(nc1CC)CCN(CC/C(C)=N/O[C@@H](C)c1cn([C@H](CO)Cc3ccccc3)nn1)C2	-1%	.	-1%[11.6 µM]	-5%[11.5 µM]	-6%[11.6 µM]	.
CCc1c(C)c(C#N)c2[nH]c3ccccc3n2c1=S	79µM*	?	9%	?	?	13µM*
CCOc1ccc(NC(=S)NC(=O)/C=C/c2ccc(OC)c(OC)c2)c([N+](=O)[O-])c1	50µM*	-11%	4%	-9%	-8%	?
CC1CCc2nc3ncn(Cc4ccc(Cl)cc4)c(=O)c3cc2C1 (stereo not given)	.	11%	4%	0%	4%	.
SMILES	Sfp inh	VDR inhibitor	Tau FP inhib	Tau ThT inhib	Tau fluor cs	PLK1 PBD inh
COc1ccc(C2C(C#N)=C(N)Oc3cc(C)n(Cc4ccco4)c(=O)c32)cc1 (stereo not given)	32µM*	?	-1%	3%	-6%	-28%
CCCCC(CC)CN=C(N)NC(N)=NCCCCCCN=C(N)NC(N)=NCC(CC)CCCC (stereo not given)	14µM*	5%	8%	-6%	1%	?
COc1cc(NC(=O)Nc2ccccc2)c(OC)cc1NC(=O)CN1CCCCC1	-15%	5%	?	?	28µM*[quencher]	3%
CCCCN(C(=O)NC(=O)C1=C(N2CCOCC2)/C(=C/c2ccccc2)CC1)S(C)(=O)=O	-3%	-9%	2%	-16%	3%	34µM*!
CN1CCN(C(=S)Nc2ccc(S(N)(=O)=O)cc2)CC1	22µM*	-16%	2%	-4%	2%	27µM*
Cc1nc2ccn(Cc3cccnc3)c(=O)c2cc1C(=O)NCc1ccc(Cl)cc1	.	2%	-6%	-7%	-3%	.
CCOC(=O)c1ccc(CN(Cc2ccc(F)cc2)S(=O)(=O)c2ccc(F)c(C(=O)Nc3ccccc3C(F)(F)F)c2)cc1	.	5%	-11%	2%	-6%	.
COc1ccc([C@@H]2CC=C(C(=O)O)[C@H](c3ccc(C(C)(C)C)cc3)N2S(=O)(=O)c2ccc(C)cc2)cc1OC	.	14%	.	.	.	0%
CCNc1ncc2nc(C)c(=O)n(C[C@H]3CCCO3)c2n1	21%	4%	.	.	.	.
CC1CCN(C(=O)CCNS(=O)(=O)c2ccc(Br)cc2)CC1	.	?	.	.	.	-4%
COc1ccc(C)cc1NC(=O)C(NC(=O)c1cc(OC)c(OC)c(OC)c1)C(C)C (stereo not given)	18%	?	0%	-8%	-12%	30µM*
O=C1CC(c2ccco2)=Nc2ccccc2N1	50µM*	3%	0%	-6%	-2%	-4%
CC(=O)Nc1ccc(NS(=O)(=O)c2ccc(Cl)s2)cc1	8%	2%	0%	?	-9%	11%
COc1ccc(NC(=O)C(C/C=C(/C)Cl)C(C)=O)cc1 (stereo not given)	23%	2%	9%	-4%	-4%	3.8µM*
O=c1c2cn[nH]c2[nH]c(=S)n1-c1cccc2ccccc12	-22%	-20%	1%	-16%	-12%	-16%
CCN(Cc1ccccc1)c1ccc(N=Nc2nn(C)c(C)c2[N+](=O)[O-])cc1	-6%	-10%	?	10µM*	?	0%
CCOc1ccccc1NC(=O)CSc1nnc(CNC(=O)c2cc(OC)c(OC)c(OC)c2)o1	12%	18%	.	.	.	?
CCN(CC)C(=O)c1[nH]cnc1C(=O)NCc1ccccc1	.	1%	.	.	.	-11%
CCn1c(=O)c(C(=O)CN(C)Cc2cccc(OC)c2OC)c(N)n(Cc2ccccc2)c1=O	63µM*	0%	7%	-2%	4%	-33%
